Drawing on PubChem BioAssay (Tox21), this text covers Potency for 33 compounds.

The target in assay [1] is Cytochrome P450 2C19 (Homo sapiens) (UniProt P33261). Kind of assay: Cytochrome P450 Family 2 Subfamily C Member 19 (CYP2C19) small molecule antagonists: luciferase reporter qHTS assay (AID 1671197). Also: nearly all actives have a fitted effect of over 65% in size. As to conditions: P450-Glo CYP2C19 enzyme, luciferin luminescence, 1 h; series mostly up to 52.9 µM. In short, it runs like this: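 Compounds were tested on CYP2C19 activity via proluciferin conversion to luciferin. The 37C, 1 h reaction followed NADPH addition; detection reagent stopped it.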
For orientation: Reporter assays use an easily measured gene product as a stand-in for the process of interest.

The target in assay [2] is Cytochrome P450 2C9 (Homo sapiens) (UniProt P11712). Kind of assay: Cytochrome P450 Family 2 Subfamily C Member 9 (CYP2C9) small molecule antagonists: luciferase reporter qHTS assay (AID 1671198). Also: nearly all actives have a fitted effect of over 50% in size. As to conditions: P450-Glo CYP2C9 enzyme assay, luciferin luminescence; series mostly up to 115 µM. In short, it runs like this: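 P450-Glo proluciferin substrate with CYP2C9 enzyme; 10 min RT preincubation, then NADPH regeneration 1 h at 37C; luciferin detection reagent 20 min RT, luminescence in relative luminescence units.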

Assay [3] deals with Cytochrome P450 1A2 (Homo sapiens) (UniProt P05177). Kind of assay: Cytochrome P450 Family 1 Subfamily A Member 2 (CYP1A2) small molecule antagonists: luciferase reporter qHTS assay (AID 1671199). Also: nearly all actives have a fitted effect of over 50% in size. The note with it: P450-Glo CYP1A2 enzyme, luciferin luminescence, 1 h; series mostly up to 53 µM. Put shortly:
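Inhibition of CYP1A2 conversion of proluciferin to luciferin, detected by luminescence. Reaction run 1 h at room temperature with NADPH regeneration after brief compound preincubation.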

For assay [4], the target named is Voltage-gated inwardly rectifying potassium channel KCNH2 (Homo sapiens) (UniProt Q12809). Put plainly: Human Ether-a-go-go-Related Gene (hERG) channel small molecule antagonists: fluorescence cell-based qHTS assay (AID 1671200). Also: nearly all actives have a fitted effect of over 50% in size. As to conditions: hERG-U2OS cells, FluxOR thallium flux fluorescence; series mostly up to 76.8 µM. In short, it runs like this: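 Cell line hERG-U2OS; dye FluxOR II, 1 h RT dark; Tl+ stimulus; ex 480/em 540 nm, read each second for 2 min.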
On the technique in general: Block of hERG is tested as a sign of cardiac risk.

Assay [5] has as its target Cytochrome P450 3A4 (Homo sapiens) (UniProt P08684). Kind of assay: Cytochrome P450 Family 3 Subfamily A Member 4 (CYP3A4) small molecule antagonists: luciferase reporter qHTS assay (AID 1671201). Also: nearly all actives have a fitted effect of over 50% in size. As to conditions: P450-Glo CYP3A4 enzyme, luciferin luminescence, 1 h; series mostly up to 115 µM. Put shortly:
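Room-temperature assay throughout: 10 min compound–enzyme/substrate preincubation, 1 h reaction after NADPH regeneration solution, 20 min detection. Luciferin formed from proluciferin substrate is quantified by luminescence.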

Molecules are shown by their SMILES. Records with an inconclusive call do not appear. Active and inactive are the calls of the source. Calls follow the shape of the dose curve; as a rule, active = well fitted curve in the direction sought with a large enough effect in the repeat runs; inconclusive = weak or mixed curves; inactive = no such curve, though single readings can be large; an effect the other way counts as inactive or inconclusive.
Potency is read from the fitted curve at half-maximal effect.

Cytochrome P450 2C9 (Homo sapiens), sequence (P11712 whole entry, looked up): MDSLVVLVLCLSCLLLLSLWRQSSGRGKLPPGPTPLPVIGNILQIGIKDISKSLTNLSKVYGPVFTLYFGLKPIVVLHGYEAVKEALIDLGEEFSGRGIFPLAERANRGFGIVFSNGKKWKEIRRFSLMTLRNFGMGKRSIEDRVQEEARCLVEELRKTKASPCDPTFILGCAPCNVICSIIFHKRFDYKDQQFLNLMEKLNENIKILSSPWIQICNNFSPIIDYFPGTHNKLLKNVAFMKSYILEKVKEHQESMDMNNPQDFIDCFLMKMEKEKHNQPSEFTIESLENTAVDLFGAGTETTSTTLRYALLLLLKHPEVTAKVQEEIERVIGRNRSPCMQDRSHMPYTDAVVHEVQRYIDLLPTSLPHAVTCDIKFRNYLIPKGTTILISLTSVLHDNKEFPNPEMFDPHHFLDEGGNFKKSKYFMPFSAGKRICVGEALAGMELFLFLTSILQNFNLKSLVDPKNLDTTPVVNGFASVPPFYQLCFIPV
Voltage-gated inwardly rectifying potassium channel KCNH2 (Homo sapiens), sequence (Q12809 whole entry, looked up): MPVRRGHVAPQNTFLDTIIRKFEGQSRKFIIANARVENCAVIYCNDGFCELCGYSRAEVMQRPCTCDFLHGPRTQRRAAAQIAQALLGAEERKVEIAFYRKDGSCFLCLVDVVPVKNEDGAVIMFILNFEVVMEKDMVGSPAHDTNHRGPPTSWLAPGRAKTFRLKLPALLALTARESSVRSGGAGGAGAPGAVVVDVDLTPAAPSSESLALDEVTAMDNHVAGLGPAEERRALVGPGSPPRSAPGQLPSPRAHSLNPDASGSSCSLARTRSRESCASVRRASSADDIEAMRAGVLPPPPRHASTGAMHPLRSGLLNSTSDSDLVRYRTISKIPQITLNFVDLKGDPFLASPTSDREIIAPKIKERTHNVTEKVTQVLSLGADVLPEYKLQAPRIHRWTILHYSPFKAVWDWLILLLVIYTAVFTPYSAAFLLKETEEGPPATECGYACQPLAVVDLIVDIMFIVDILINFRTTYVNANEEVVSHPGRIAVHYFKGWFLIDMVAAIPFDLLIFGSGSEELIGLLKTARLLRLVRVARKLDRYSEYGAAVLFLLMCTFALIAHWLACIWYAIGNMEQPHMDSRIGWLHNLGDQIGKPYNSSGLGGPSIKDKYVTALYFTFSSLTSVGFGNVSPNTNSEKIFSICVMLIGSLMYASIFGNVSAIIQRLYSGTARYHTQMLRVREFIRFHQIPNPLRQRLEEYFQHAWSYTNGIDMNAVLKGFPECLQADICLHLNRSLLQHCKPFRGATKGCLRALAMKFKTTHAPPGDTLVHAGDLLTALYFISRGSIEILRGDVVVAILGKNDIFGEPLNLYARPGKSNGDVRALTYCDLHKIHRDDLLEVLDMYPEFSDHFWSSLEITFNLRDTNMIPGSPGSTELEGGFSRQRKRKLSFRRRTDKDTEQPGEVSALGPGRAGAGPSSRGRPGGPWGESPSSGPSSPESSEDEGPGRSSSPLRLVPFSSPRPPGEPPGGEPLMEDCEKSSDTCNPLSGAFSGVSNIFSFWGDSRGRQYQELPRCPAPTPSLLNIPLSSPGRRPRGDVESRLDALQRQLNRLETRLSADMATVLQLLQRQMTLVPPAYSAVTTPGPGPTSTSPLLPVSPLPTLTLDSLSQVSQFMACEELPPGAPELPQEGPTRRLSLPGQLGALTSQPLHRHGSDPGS
Cytochrome P450 2C19 (Homo sapiens), sequence (P33261 whole entry, looked up): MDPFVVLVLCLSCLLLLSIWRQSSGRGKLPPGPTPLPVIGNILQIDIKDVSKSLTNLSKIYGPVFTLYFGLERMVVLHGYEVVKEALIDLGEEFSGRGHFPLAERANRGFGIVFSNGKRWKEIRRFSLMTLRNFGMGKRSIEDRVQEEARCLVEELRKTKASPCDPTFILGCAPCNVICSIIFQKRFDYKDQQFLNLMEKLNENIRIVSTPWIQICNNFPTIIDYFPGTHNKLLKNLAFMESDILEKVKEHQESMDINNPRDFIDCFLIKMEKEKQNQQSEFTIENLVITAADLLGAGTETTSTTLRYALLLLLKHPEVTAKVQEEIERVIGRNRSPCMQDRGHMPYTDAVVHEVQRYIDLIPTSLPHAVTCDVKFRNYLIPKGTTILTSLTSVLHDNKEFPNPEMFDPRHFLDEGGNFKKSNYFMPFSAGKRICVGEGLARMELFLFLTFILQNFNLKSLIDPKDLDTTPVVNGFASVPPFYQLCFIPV
Cytochrome P450 3A4 (Homo sapiens), sequence (P08684 whole entry, looked up): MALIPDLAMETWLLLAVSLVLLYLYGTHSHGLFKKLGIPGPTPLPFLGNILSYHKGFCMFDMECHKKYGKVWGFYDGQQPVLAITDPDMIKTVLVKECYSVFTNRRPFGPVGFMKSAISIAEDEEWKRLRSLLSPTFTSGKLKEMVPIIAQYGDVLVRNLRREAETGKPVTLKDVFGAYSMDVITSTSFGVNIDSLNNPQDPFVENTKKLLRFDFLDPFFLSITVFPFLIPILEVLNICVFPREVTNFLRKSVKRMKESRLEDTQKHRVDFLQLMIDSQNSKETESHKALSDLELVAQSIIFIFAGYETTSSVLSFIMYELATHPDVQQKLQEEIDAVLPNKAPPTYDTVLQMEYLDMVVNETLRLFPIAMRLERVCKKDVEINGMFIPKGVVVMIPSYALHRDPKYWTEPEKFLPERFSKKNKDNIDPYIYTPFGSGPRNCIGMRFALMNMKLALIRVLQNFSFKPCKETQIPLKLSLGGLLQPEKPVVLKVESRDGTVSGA
Cytochrome P450 1A2 (Homo sapiens), sequence (P05177 whole entry, looked up): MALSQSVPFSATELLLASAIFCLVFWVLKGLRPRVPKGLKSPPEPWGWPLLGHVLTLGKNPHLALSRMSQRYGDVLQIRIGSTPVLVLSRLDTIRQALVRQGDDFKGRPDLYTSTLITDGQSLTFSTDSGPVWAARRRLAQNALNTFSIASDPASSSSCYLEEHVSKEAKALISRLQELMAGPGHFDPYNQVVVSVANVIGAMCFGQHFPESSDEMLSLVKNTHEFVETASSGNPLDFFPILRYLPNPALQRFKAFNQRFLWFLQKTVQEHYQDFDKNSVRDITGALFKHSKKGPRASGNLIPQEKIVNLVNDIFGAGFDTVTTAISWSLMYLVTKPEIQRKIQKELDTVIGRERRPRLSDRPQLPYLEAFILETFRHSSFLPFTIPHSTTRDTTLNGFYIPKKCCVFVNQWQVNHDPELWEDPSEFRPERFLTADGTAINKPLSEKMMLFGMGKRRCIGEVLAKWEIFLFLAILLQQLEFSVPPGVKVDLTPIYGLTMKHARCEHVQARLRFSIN

With `CC[C@]1(O)C[C@H]2CN(CCc3c([nH]c4ccccc34)[C@@](C(=O)OC)(c3cc4c(cc3OC)N(C=O)[C@H]3[C@@](O)(C(=O)OC)[C@H](OC(C)=O)[C@]5(CC)C=CCN6CC[C@]43[C@@H]65)C2)C1`, the Potency result in assay [1], in assay [2], in assay [3] and in assay [4] was “inactive” throughout. Moreover, in assay [5], the Potency was 12.3 µM (active).

`C[C@]1(Cn2ccnn2)[C@H](C(=O)O)N2C(=O)C[C@H]2S1(=O)=O`: the Potency entry in assay [1], in assay [2], in assay [3], in assay [4] and in assay [5] was “inactive” in each case.

`Nc1ccc(N=Nc2ccccc2)c(N)c1`: the Potency is 24.7 µM (active) in assay [1]; 31 µM (active) in assay [2]; 7.8 µM (active) in assay [3]; 17 µM (active) in assay [4]; 11 µM (active) in assay [5].

For the compound `COC(=O)c1nc(Cl)c(Cl)nc1N`, the Potency result in assay [1], in assay [2], in assay [4] and in assay [5] was “inactive” each time. In assay [3], the Potency was 4.36 µM (active).

Consider `C=CCc1ccccc1OCC(O)CNC(C)C` (configuration not stated), for which the Potency entry in assay [1], in assay [2], in assay [4] and in assay [5] was “inactive” in each case. Moreover, the Potency in assay [3] was 12.3 µM (active).

Turning to `CO[C@]1(NC(=O)CSC(F)F)C(=O)N2C(C(=O)O)=C(CSc3nnnn3CCO)CO[C@H]21`, the Potency entry in assay [1], in assay [2], in assay [3], in assay [4] and in assay [5] was “inactive” throughout.

`C/C=C\C/C=C/CCCCCCCCOC(C)=O`: the Potency was 15.9 µM (active) in assay [1], 12.6 µM (active) in assay [2], 31.7 µM (active) in assay [3] and 15.9 µM (active) in assay [5].

For `CCOC(=O)c1ccc(O)c(O)c1`, the Potency result in assay [1], in assay [2], in assay [4] and in assay [5] was “inactive” each time. The Potency in assay [3] was 27.5 µM (active).

Take `CCOc1cccc(-n2cc(C(=O)N3CCN(c4cc(C(=O)O)c5ccccc5c4)CC3)nc2-c2ccc(C)cc2)c1`: the Potency in assay [1] is 53.8 µM (active); in assay [2] it was 67.7 µM (active). The Potency entry in assay [3] and in assay [5] was “inactive” each time.

For `CC(=O)c1ccc([N+](=O)[O-])cc1`, the Potency in assay [1] is 63.4 µM (active); in assay [3] it was 40 µM (active). In addition, the Potency entry in assay [2], in assay [4] and in assay [5] was “inactive” throughout.

On to `CC(C)=CC(=O)C=C(C)C`, for which the Potency is 39.7 µM (active) in assay [1] and 28.1 µM (active) in assay [3]. The Potency entry in assay [2], in assay [4] and in assay [5] was “inactive” throughout.

Consider `CCCCCCCCN`, for which the Potency entry in assay [1], in assay [2], in assay [3], in assay [4] and in assay [5] was “inactive” in each case.

On to `CN1C(=O)c2ccccc2C1=O`, for which the values for the Potency in assay [1], in assay [2] and in assay [3] were 79.6 µM (active), 10 µM (active) and 24.5 µM (active), respectively. Besides, the Potency entry in assay [4] and in assay [5] was “inactive” each time.

Regarding `O=C1c2ccccc2C(=O)C1c1nc2ccccc2c(Br)c1O`, the Potency entry in assay [1] and in assay [4] was “inactive” each time. Moreover, in assay [3], the Potency is 10 µM (active).

As for `CCC(C)(C)OC`, the Potency entry in assay [1], in assay [2], in assay [4] and in assay [5] was “inactive” throughout.

In the case of `Cc1c(C)c2c(c(C)c1OC(=O)CCC(=O)OCCO)CC[C@@](C)(CCC[C@H](C)CCC[C@H](C)CCCC(C)C)O2`, the Potency result in assay [1] and in assay [4] was “inactive” in each case. Also, in assay [3], the Potency was 27.5 µM (active).

With `CC(C)C[C@H](NC(=O)[C@H](CCc1ccccc1)NC(=O)CN1CCOCC1)C(=O)N[C@@H](Cc1ccccc1)C(=O)N[C@@H](CC(C)C)C(=O)[C@@]1(C)CO1`, the Potency entry in assay [1], in assay [3] and in assay [4] was “inactive” each time.

Consider `CC1(C)S[C@@H]2[C@H](NC(=O)C(c3ccccc3)S(=O)(=O)O)C(=O)N2[C@H]1C(=O)O` (some centres not stated), for which the Potency result in assay [1], in assay [2], in assay [4] and in assay [5] was “inactive” throughout.

`C[C@@H]1CN(CCCn2c3ccccc3c3ccccc32)C[C@H](C)N1`: the Potency entry in assay [1] and in assay [2] was “inactive” each time. The Potency in assay [4] is 6.01 µM (active).

For `O=C(OCC(O)CO)c1ccccc1Nc1ccnc2cc(Cl)ccc12` (configuration not stated), the Potency was 8.71 µM (active) in assay [1] and 15.5 µM (active) in assay [2]. In assay [4], the Potency entry is “inactive”.

`CCCCCCCCCCCCCCN(CCO)CCO`: the Potency is 79.6 µM (active) in assay [1] and 17.8 µM (active) in assay [3].

Turning to `Cc1cc(O)c(C)c(C)c1O`, the Potency entry in assay [1] and in assay [4] was “inactive” in each case. In addition, the Potency in assay [3] was 15.5 µM (active).

For the compound `CCc1ccccc1`, the Potency result in assay [1], in assay [2], in assay [4] and in assay [5] was “inactive” each time.

In the case of `C=CC(=O)[O-].C=CC(=O)[O-].[Zn+2]`, the Potency in assay [1] was 27.6 µM (active); in assay [2], 61.8 µM (active). The Potency entry in assay [4] was “inactive”.

On to `CC(=O)N/N=C/c1ccc([N+](=O)[O-])o1`, for which the Potency result in assay [1], in assay [2] and in assay [4] was “inactive” in each case.

With `CCCCC(CC)CN` (configuration not stated), the Potency result in assay [1], in assay [2], in assay [4] and in assay [5] was “inactive” each time.

`Brc1cc2ccccc2c2ccccc12`: the Potency in assay [1] was 40.2 µM (active); in assay [3] it was 0.32 µM (active). The Potency entry in assay [4] was “inactive”.

`CCC(C)COC(=O)CC(C)C` (configuration not stated): the Potency result in assay [1] and in assay [4] was “inactive” each time. The Potency in assay [2] was 71 µM (active).

For `CC1CC(C)C(=O)C1=O` (configuration not stated), the Potency result in assay [1], in assay [3] and in assay [4] was “inactive” in each case.

For the compound `O=C(OC(=O)c1ccccc1)c1ccccc1`, the Potency result in assay [1], in assay [2], in assay [4] and in assay [5] was “inactive” each time.

`CCOC(=O)/C=C/C(=O)OCC`: the Potency entry in assay [1], in assay [2] and in assay [4] was “inactive” each time.

Consider `N#[N+]c1ccc2c(S(=O)(=O)[O-])cccc2c1O`, for which the Potency in assay [1] is 20 µM (active); in assay [2], 39.9 µM (active). Besides, the Potency entry in assay [4] is “inactive”.

Regarding `O=C1c2ccccc2C(=O)C1c1ccc(Br)cc1`, the Potency is 1.55 µM (active) in assay [1] and 3.47 µM (active) in assay [2]. Moreover, the Potency result in assay [4] was “inactive”.
